Bioassay records: PubChem BioAssay, National Center for Advancing Translational Sciences (NCATS)
Sampled rows, rich in hits. Any-hit rate of the full collection: about 17%.
TDP1 block: qHTS Assay for Inhibitors of Tyrosyl-DNA Phosphodiesterase (TDP1); actives 0.28% (n = 350,000); Tyrosyl-DNA phosphodiesterase 1 (Homo sapiens), Q9NUW8; Potency, µM (series often up to 130 µM), inactives show at the top dose activity change, negative = inhibition, hits mostly inhibitors; recombinant TDP1, AlphaScreen DNA substrate cleavage; also: % is scaled to controls: 0 for no effect and ±100 for the full control effect; nearly all actives have a fitted effect of over 40% in size
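Signal: AlphaScreen proximity between streptavidin donor and anti-FITC acceptor beads on intact substrate. Reaction: Tdp1 1 nM, substrate 15 nM final, 5 min RT after 15 min compound preincubation.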
TDP1 cell noCPT: qHTS for Inhibitors of human tyrosyl-DNA phosphodiesterase 1 (TDP1): qHTS in cells in absence of CPT; Potency, µM (series often up to 46.2 µM), inactives show at the highest dose activity change, negative = growth inhibition, usual class: inhibitors; DT40 Tdp1-/- hTDP1 cells, no CPT, ATP luminescence, 48 h; AID 686978, 2013; actives 15% (n = 420,000); also: % is scaled to controls: 0 for no effect and ±100 for the full control effect; nearly all actives have a fitted effect of over 55% in size
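Growth of hTDP1-complemented DT40 Tdp1-knockout cells is measured by ATP luminescence after at least 48 hr compound exposure at 37 °C, with DMSO substituting for the 20 nM CPT used in the parallel screen.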
ClpP mod: qHTS Assay for Activators of ClpP. purified B. subtilis ClpP, FRET peptide cleavage, 20 min. Potency, µM (doses to about 57.5 µM), for the others: top-dose activity change, negative = active. actives 1.9% (n = 340,000); active = well fitted falling curve with a large enough effect; inconclusive = small, poorly fitted or top-dose-only effect; inactive = no such curve, though single readings can be large or run the other way; also: the source files actives as falling curves though it sought activators and does not explain the sign; nearly all actives have a fitted effect of over 65% in size
Target sequence (P80244 whole entry, looked up): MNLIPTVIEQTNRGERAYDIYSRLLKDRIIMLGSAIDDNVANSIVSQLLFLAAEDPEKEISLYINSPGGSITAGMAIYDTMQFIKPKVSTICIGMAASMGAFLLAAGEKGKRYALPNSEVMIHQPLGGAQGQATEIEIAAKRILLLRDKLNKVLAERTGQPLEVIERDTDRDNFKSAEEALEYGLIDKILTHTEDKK
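Buffer: 100 mM Tris/HCl pH8, 100 mM KCl, 0.05% low protease BSA, 2.5% glycerol, 0.01% Tween-20. ClpP 10 microg/mL final; 20 min RT; delta FRET normalized to ADEP and DMSO controls.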
DT40 TDP1 CPT: qHTS for Inhibitors of human tyrosyl-DNA phosphodiesterase 1 (TDP1): qHTS in cells in presence of CPT. chicken DT40 Tdp1-/-;hTDP1 cells + 20 nM CPT, ATP luminescence, 48 h. Potency, µM (highest dose often 46.2 µM), inactives show at the highest dose activity change, negative = growth inhibition, actives largely listed as inhibitors. actives 12% (n = 420,000). AID 686979, 2013; also: % is scaled to controls: 0 for no effect and ±100 for the full control effect; nearly all actives have a fitted effect of over 55% in size
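Chicken DT40 Tdp1-/- cells complemented with human TDP1, 400 cells/well, exposed to compounds plus 20 nM camptothecin for at least 48 h at 37 C; viability read as ATP content by CellTiter-Glo luminescence.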
The depositor's hits bear a star; ? = inconclusive; . = no result given; [ ] = another dose, or the depositor's remark. Unless noted, calls follow the shape of the dose curve; as a rule, active = well fitted curve in the direction sought with a large enough effect; inconclusive = small, poorly fitted or top-dose-only effect, or another doubt; inactive = no such curve, though single readings can be large; an effect the other way counts as inactive or inconclusive. Potency is read from the fitted curve at half-maximal effect.

SMILES	TDP1 block	TDP1 cell noCPT	ClpP mod	DT40 TDP1 CPT
CCOC(=O)N1CCN(C(=O)c2cc3c(=O)n(C)c4ccccc4c3n2C)CC1	3%	16µM*	-1%	21µM*
Cc1cc(C(=O)NCCN2Cc3ccccc3OC(c3ccccc3F)C2)no1 (centres undefined)	.	-10%	.	-4%[9.04 µM]
C[C@H](NC(N)=O)C(=O)Nc1ccc2c(c1)OCO2	-6%	15%	-1%	-1%
O=C(Cc1ccc2c(c1)OCCO2)N1CCN(S(=O)(=O)c2cccc(C(F)(F)F)c2)CC1	6%	-20%	-5%	?
N#C/C(=C\c1ccc(-c2ccccc2[N+](=O)[O-])o1)C(=O)Nc1nc(-c2cccs2)cs1	3%	29µM*	-8%	?
CCC(=O)N1CCc2cc(S(=O)(=O)NCCC(=O)N3CCN(c4cccc(OC)c4)CC3)ccc21	5%	13µM*	-4%	?
CC(=O)Nc1ccc(OS(=O)(=O)c2ccc([N+](=O)[O-])cc2)cc1	0%	16µM*	1%	18µM*
OC[C@@H](O)[C@H](O)C(/C=N/Nc1ccccc1)=N\Nc1ccccc1	.	?	34%	-26%
Cc1cccc(NC(=O)c2cccc(S(=O)(=O)N(C)C3CCCCC3)c2)n1	.	?	-3%	?
Cc1ccc2occ(/C=C/C(=O)c3ccccc3O)c(=O)c2c1	4%	?	16µM*	18µM*
O=[N+]([O-])c1cccc(CN2C(COCc3ccccc3)CCC=CS2(=O)=O)c1 (centres undefined)	13%	.	.	.
CC1(C(=O)N(CC(=O)NC2CCCC2)Cc2ccc(Cl)cc2)CC(=O)N=C2C=CC=CN21 (centres undefined)	.	10%	.	16%
CN1C(=O)/C(=C\C(=O)c2cccs2)c2ccccc21	9%	9.2µM*	.	13µM*
CN1CCN(C(=O)c2ccc(Oc3ccc([N+](=O)[O-])cc3)cc2)CC1	5%	?	.	-13%
O=C(COc1ccccc1)Nc1ccc(S(=O)(=O)N2CCOCC2)cc1	3%	-25%	-3%	-29%
C=CCN(C(=O)CCC(=O)Nc1cc(C)on1)C(C(=O)NC1CCCC1)c1ccc(OC)cc1OC (centres undefined)	.	-27%	.	-6%
S=C(Nc1cccc(Cl)c1)Nc1cccc2cnccc12	-2%	18µM*	-3%	16µM*
COC(=O)c1ccc(-c2noc(CN(Cc3nccn3C)C(C)C)n2)cc1	0%	?	.	13µM*
Cc1ccc(Cn2nnc3c(=O)n(CC(=O)OCc4ccccc4)cnc32)cc1	7%	16µM*	-1%	18µM*
Cc1cccc(C)c1OCC(=O)Nc1c(C(=O)c2ccccc2)oc2ccccc12	2%	-25%	0%	1%
COc1ccc(OC)c(/C=N/N=C2\SCC(=O)N2Cc2ccco2)c1	5%	?	-16%	-22%
CC(C)c1cnc2c(c1SCC(=O)c1ccccc1)c(=O)n(C)c(=O)n2C	5%	13µM*	-1%	?
COc1ccc(C(=O)Nc2cccc(/C=C/c3nc4ccccc4c(=O)[nH]3)c2)cc1	-6%	6.5µM*	4%	9.2µM*
CCN(Cc1ccccc1)C(=O)c1cccc(S(=O)(=O)N2CCN(Cc3ccccc3)CC2)c1	.	26µM*	1%	16µM*
Cc1ccc(NC(=O)N[C@H](C(=O)O)C(C)C)c(C)c1	1%	?	.	-29%
SMILES	TDP1 block	TDP1 cell noCPT	ClpP mod	DT40 TDP1 CPT
COc1ccc(C(=O)Oc2c(CN3CCOCC3)cc(Cl)c3cccnc23)cc1	5%	5.8µM*	2%	8.2µM*
O=C(Nc1cc(Cl)cc(Cl)c1)c1ccc(F)c(S(=O)(=O)N2CCN(c3ccccc3F)CC2)c1	0%	7.3µM*	-21%	5.8µM*
Cc1cccc(N2CCN(C(=O)c3cc(S(=O)(=O)N4CCCC4)cn3C)CC2)c1C	.	?	1%	23µM*
Cn1c(SCCN2CCOCC2)nc2sc3c(c2c1=O)CCCC3	6%	-25%	-3%	4%
O=S(=O)(Cc1ccccc1Cl)NCCc1ccc(F)cc1	4%	-14%	1%	-13%
CC(C)c1ccc(CC(=O)N2CCC2(C)C(=O)NS(=O)(=O)c2cccc(C#N)c2)cc1 (centres undefined)	.	-2%	-5%	0%
CC(C)C[C@@H](CC(=O)N[C@@H](CCCN)CC(=O)N[C@@H]1CCNC[C@H]1C(=O)N[C@H](CC(=O)N[C@@H](CCC(=O)O)CC(=O)O)Cc1c[nH]c2ccccc12)NC(=O)[C@@H]1CCCC[C@H]1N	4%	.	.	.
Cc1cc(-c2ccc(C)c(S(=O)(=O)NCCc3ccco3)c2)on1	8%	?	1%	-28%
CCOc1ccc2nc(NC(=O)CN3C(=O)C4CCCCC4C3=O)sc2c1 (centres undefined)	2%	-28%	.	-17%
COC(=O)c1c(C)sc(-c2c(-c3ccc(F)cc3)[nH]c3[nH]c(=O)[nH]c(=O)c23)c1O	5%	-12%	-4%	-1%
Cc1ccc(-n2c(SCc3cccc(F)c3)nc3[nH]ncc3c2=O)cc1C	9%	21µM*	2%	21µM*
COc1ccc2sc(N(CCN(C)C)C(=O)c3ccc4ccccc4c3)nc2c1	9%	?	8%	-25%
Cc1cc(-c2ccc(C)c(S(=O)(=O)NCC3CCN(Cc4ccccc4F)CC3)c2)on1	2%	23µM*	-2%	18µM*
CC(=O)c1c(C)[nH]c(C(=O)OC(C)C(=O)NC2CCCCC2)c1C (centres undefined)	.	?	2%	-20%
CCOC(=O)C1(Cc2ccc(Cl)cc2)CCN(CCCn2cccn2)CC1	-6%	21µM*	.	?
NC(Cc1ccc(F)cc1)c1csc(Nc2ccc(C(=O)c3ccccc3)cc2)n1 (centres undefined)	.	?	-5%	?
O=C(NCC(c1ccco1)N1CCCC1)c1ccc(Cl)c(S(=O)(=O)N2CCc3ccccc32)c1 (centres undefined)	5%	7.3µM*	-4%	8.2µM*
COc1ccc(/C=C/C(O)=C2/C(=O)NC3(C)CC2c2ccccc2O3)c(OC)c1OC (centres undefined)	0%	7.3µM*	-12%	8.2µM*
COc1ccccc1C#CC1=CC(=O)C[C@H](c2ccc(F)cc2)C1	.	16µM*	-5%	15µM*
CCCSc1nsc(NC(=O)Nc2ccc(F)cc2F)n1	.	4.1µM*	-1%	5.2µM*
